In the library only some 3.3% were active in any assay of this set; here they are far more common.
Arbovirus inh – antivirals against arbovirus infection, primary screen, cell-based, full library, 10K replicate subset. 200,000 compounds, 0.37% hits. inhibition, % at 10 µM. arbovirus infection cell-based antiviral screen. AID 1251, 2008; in the data active means inhibition above about 30%
ROMK mod – ROMK potassium channel modulators, primary screen, cell-based, thallium flux, MLSMR library. ATP-sensitive inward rectifier potassium channel 1 (Homo sapiens), P48048. B-score at 10 µM. 130,000 compounds, 2% hits. Tet-inducible ROMK, thallium flux fluorescence; actives lie on both sides;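 active means signal ratio slope over the read window, or its plate-corrected B-score, at least 3 SD from the plate mean, either direction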;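 further: B-score of the F/F0 ratio slope over 7 to 12 s after thallium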
WT yeast gro inh – growth inhibition of WT strain, primary screen, mitochondrial fusion inhibitor project, WT and mutant strains, chemical genetic | mitochondrial fusion phenotypic screen | inhibition, % at 10 µM | 190,000 compounds, 2.1% hits | AID 1362, 2008; in the data active means inhibition above about 58%; tested in S. cerevisiae
PERK inh – block of dimerizer-induced PERK translation repression, primary screen, PERK inhibitor project, CHO PERK-DD cells, SEAP luminescence, HTS. Eukaryotic translation initiation factor 2-alpha kinase 3 (Homo sapiens), Q9NZJ5. CHO PERK-DD fusion, SEAP luminescence translation reporter. inhibition, % at 5.6 µM. 220,000 compounds, 0.17% hits. AID 1416, 2008;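 active means inhibition above the mean inhibition of all tested compounds plus 3 SD, set separately per screening campaign, cut at about 2.9% in these data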;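 further: PERK kinase domain activated by AP20187 dimerizer at 100 nM; 0% = DMSO with dimerizer and 100% = rapamycin at 8.4 µM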
Target sequence (Q9NZJ5 whole entry, looked up, the tested form may be a part): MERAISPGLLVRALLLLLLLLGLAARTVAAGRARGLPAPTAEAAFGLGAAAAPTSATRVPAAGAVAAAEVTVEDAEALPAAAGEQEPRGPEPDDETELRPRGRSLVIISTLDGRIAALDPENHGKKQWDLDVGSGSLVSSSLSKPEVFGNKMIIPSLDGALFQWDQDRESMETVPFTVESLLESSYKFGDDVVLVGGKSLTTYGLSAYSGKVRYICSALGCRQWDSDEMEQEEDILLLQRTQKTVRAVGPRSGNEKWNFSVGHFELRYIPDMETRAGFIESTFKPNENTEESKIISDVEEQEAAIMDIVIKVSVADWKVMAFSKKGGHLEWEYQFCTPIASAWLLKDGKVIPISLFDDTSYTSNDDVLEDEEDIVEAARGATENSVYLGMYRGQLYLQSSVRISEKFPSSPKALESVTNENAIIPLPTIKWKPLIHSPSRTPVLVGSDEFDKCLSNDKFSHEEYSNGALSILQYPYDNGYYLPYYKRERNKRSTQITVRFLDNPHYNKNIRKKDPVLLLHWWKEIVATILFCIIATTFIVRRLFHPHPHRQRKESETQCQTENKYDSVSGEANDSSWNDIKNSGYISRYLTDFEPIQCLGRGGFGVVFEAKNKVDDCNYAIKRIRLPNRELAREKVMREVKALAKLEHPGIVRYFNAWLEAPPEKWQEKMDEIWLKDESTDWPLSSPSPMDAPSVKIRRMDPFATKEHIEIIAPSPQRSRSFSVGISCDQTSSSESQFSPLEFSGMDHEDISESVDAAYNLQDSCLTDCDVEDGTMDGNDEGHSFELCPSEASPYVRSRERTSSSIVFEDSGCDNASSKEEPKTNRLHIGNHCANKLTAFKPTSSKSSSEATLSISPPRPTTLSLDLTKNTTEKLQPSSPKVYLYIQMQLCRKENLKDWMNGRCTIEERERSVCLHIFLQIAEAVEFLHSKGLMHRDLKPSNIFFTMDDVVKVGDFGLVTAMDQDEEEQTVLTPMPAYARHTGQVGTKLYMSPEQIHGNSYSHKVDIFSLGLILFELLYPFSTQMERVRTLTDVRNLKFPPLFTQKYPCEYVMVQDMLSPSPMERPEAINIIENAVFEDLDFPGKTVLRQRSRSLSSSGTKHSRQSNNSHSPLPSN
Starred values were filed as active, the others as inactive; x = not tested or not shown.

SMILES	Arbovirus inh	ROMK mod	WT yeast gro inh	PERK inh
CC1=C(C(=O)OC(C)C)C(c2ccc(F)cc2)NC(=O)N1 (centres undefined)	3	x	-10	1
Cc1ccc(C2CN(c3ccccc3)CC2C(=O)c2ccc(F)cc2)cc1 (centres undefined)	6	x	-11	0
CCCCNC(=S)N(C)/N=C/c1ccc2c(c1)OCO2	2	x	78*	0
CCSc1ccc2cc(OC)ccc2[n+]1CC	-5	0.52	62*	2
COc1ccc(CS(=O)(=O)CC2(O)CCN(C(=O)c3cccc(C(F)(F)F)c3)CC2)cc1	12	-0.3	7	-1
Cc1ccccc1Nc1c(-c2cccnc2)nc2ccccn12	x	0.61	x	-1
CC1CCN(c2ccccc2NC(=S)NC(=O)C(C)(C)C)CC1	-10	-0.58	78*	1
CC(C1CC1)N(Cc1ccccc1)C(=S)Nc1cccc(C(F)(F)F)c1 (centres undefined)	-6	-1	76*	0
COc1ccccc1CNc1nc2nc(C)c(C)c(=O)n2[nH]1	10	-0.079	79*	0
COc1ccc(-n2cccc2/C=C2\C(=N)N3N=C(c4ccco4)SC3=NC2=O)cc1	39*	-0.43	13	1
CCOc1ccccc1NC(=O)c1ccc(F)c(S(=O)(=O)N2CCC3(CC2)OCCO3)c1	6	-0.52	14	-2
COc1ccc(-c2c(C)oc3ccc(C)cc23)cc1	2	0.8	12	1
CCOc1ccc2nc(NC(=O)Nc3cccs3)sc2c1	36*	-0.92	32	-1
S=C(Nc1ccccc1)Nc1ccc(OCc2ccc(Cl)cc2Cl)cc1	-10	x	7	1
N/C(Cc1ccc(Cl)cc1)=N\OC(=O)c1ccc2ccccc2c1	1	x	-27	1
CC1(C)CC(=O)C2=C(C1)OC1=C(C(=O)CC(C)(C)C1)C2c1ccc(O)cc1O	-22	-8*	5	2
OC1CCCN(c2c3c(nc4cc(-c5cccc(Cl)c5)nn24)CCC3)C1 (centres undefined)	-8	x	67*	-1
O=C(NC(=S)NCCC1=CCCCC1)c1ccccc1Br	37*	0.35	64*	1
CCc1ccc(-c2cc(C(=O)N3N=C(C(F)F)CC3(O)C(F)F)c3ccccc3n2)cc1 (centres undefined)	-35	x	80*	-1
N#C/C(=C\c1ccc(OC(F)F)cc1)C(=O)N1CCCCC1	x	x	x	0
Cc1cc(N2CCN(C(c3ccccc3)c3ccc(Cl)cc3)CC2)n2ncnc2n1 (centres undefined)	-27	0.48	74*	-1
Cc1ccc(S(=O)(=O)N2CCN(c3ccnc4cc(Cl)ccc34)CC2)cc1	15	0.62	65*	0
CCCCn1c(N)c(N(CC(C)C)C(=O)CN(C)Cc2cccc(OC)c2)c(=O)[nH]c1=O	-4	x	x	0
C=C(C)COc1ccc(-c2nc(N)ncc2-c2ccc(OC)cc2)c(O)c1	-46	x	84*	0
CCOC(=O)c1[nH]c2ccccc2c1NC(=O)c1ccc(Br)o1	8	-0.083	-14	0
SMILES	Arbovirus inh	ROMK mod	WT yeast gro inh	PERK inh
S=C1N(c2ccccc2)C(c2ccc(Br)cc2)N2CCCN12 (centres undefined)	x	x	x	0
CCn1c(C(=O)OC)cc2c1ccn2-c1ccc(F)cc1	11	0.22	77*	0
CCOc1cc(C(N)=O)cc(OCC)c1OCC	5	x	-7	1
Cn1c(O)c(N=NC(=S)Nc2ccccc2F)c2cc(S(=O)(=O)N3CCOCC3)ccc21	-12	0.1	74*	1
Cc1ccc(O)c(-c2cc(-c3ccccc3C)[nH]n2)c1	-31	-0.24	78*	0
COc1ccc(C(=O)CC2OC(=O)c3ccccc32)cc1OC (centres undefined)	-2	-1.3	-3	1
Cc1nn(Cc2c(F)c(F)c(F)c(F)c2F)c(C)c1NC(=O)c1c([N+](=O)[O-])cnn1C	4	0.003	17	-1
CCn1nnc(NC(=O)COc2ccc([N+](=O)[O-])cc2)n1	x	x	x	3.0*
COC(=O)Cc1ccc(N(Cc2ccccc2F)S(=O)(=O)c2ccc(C)cc2)cc1	11	-0.66	72*	-1
CN1C=CC=C/C1=C1\SC(=S)N(c2ccccc2)C1=O	4	x	66*	1
Cc1cc([N+](=O)[O-])ccc1NCc1ccco1	9	-0.98	13	0
O=C(Nc1cccc(C(F)(F)F)c1)c1cccnc1	-3	x	17	0
Cn1ncc([N+](=O)[O-])c1C(=O)N/N=C/c1cccc([N+](=O)[O-])c1	-9	x	-7	1
Cc1ccn2c(Nc3ccccc3C)c(-c3ccccn3)nc2c1	-26	0.21	72*	0
COC(=O)c1ccc(-c2n[nH]c(=O)c3ccccc23)cc1	-6	x	-9	1

Screening data deposited in PubChem by several laboratories.
